Source: PubChem BioAssay (NCI)
This is part of a sample that, as a whole, favours compounds with a hit. Of some 83,000 tested, about 20% had one in any assay.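 Assay: single dose, 48 h. Readout: percent growth (0 = no net growth; negative = cell death). Active: <10.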 A number with no mark means an inactive call. Calls of active or inactive are those of the source.

Legend:
Experiment in all cases: NCI-60 one-dose screen, 48 h (100 = growth as untreated, 0 = no growth, -100 = all killed)
Details in all cases: 10 µM unless noted
[1] = test system: HCT-15 colon
[2] = test system: HT29 colon
[3] = test system: SNB-75 CNS
[4] = test system: SNB-19 CNS
[5] = test system: U251 CNS
[6] = test system: PC-3 prostate
[7] = test system: SK-MEL-5 melanoma
[8] = test system: UACC-62 melanoma
[9] = test system: LOX IMVI melanoma
[10] = test system: SK-MEL-28 melanoma
[11] = test system: SK-MEL-2 melanoma
[12] = test system: EKVX NSCLC
[13] = test system: SN12C renal
[14] = test system: UO-31 renal
[15] = test system: TK-10 renal
[16] = test system: ACHN renal
[17] = test system: CAKI-1 renal
[18] = test system: A498 renal
[19] = test system: CCRF-CEM leukemia
[20] = test system: MOLT-4 leukemia

SMILES | growth [1] | growth [2] | growth [3] | growth [4] | growth [5] | growth [6] | growth [7] | growth [8] | growth [9] | growth [10] | growth [11] | growth [12] | growth [13] | growth [14] | growth [15] | growth [16] | growth [17] | growth [18] | growth [19] | growth [20]
COc1ccc(N=Nc2c(N)nn3c(-c4ccc(OC)c(OC)c4)ccnc23)cc1 | 91.7% | 68.5% | 82.3% | 74.1% | 69.3% | 87.5% | 77.4% | 64.3% | 86.1% | 86.4% | 103% | 103% | 88.5% | 108% | 88.6% | 77.4% | -60.2% (active) | 95.7% | 86.9% | 100%
CCOC(=O)/C(F)=C/C1CC1CCc1ccc(OCC)cc1 (stereo not given) | 70.6% | 58.5% | 81.3% | 95.4% | 104% | 85.2% | 63.7% | 87.5% | 97.9% | 110% | 102% | 47.7% | 44.9% | 73.8% | 98.2% | 75.1% | 86.1% | 102% | 106% | 98.4%
CC[C@]12C=CCN3CC[C@]4(C(=C(C(=O)OC)C1)Nc1cc(OC)c([C@@H]5[C@H]6O[C@H]6[C@@]6(CC)CC(C(=O)OC)=C7Nc8cc(OC)ccc8[C@@]78CCN5[C@@H]68)cc14)[C@@H]32 | 24.8% | 58.9% | 50% | 58.2% | 48.4% | 18.7% | 27.9% | 42.9% | 15.5% | 82.5% | 83.1% | 51.7% | 50% | 69.5% | 72.5% | 44% | 43.4% | 141% | 30.8% | 18.4%
CN(C)CCCNC(=S)Nc1ccc(/C=C/c2ccc(Cl)cc2)cc1 | -93.8% (active) | -51.4% (active) | 8.9% (active) | -35.2% (active) | -2.11% (active) | -35.3% (active) | -98.6% (active) | -82.3% (active) | -64.5% (active) | -97.6% (active) | -85.4% (active) | -35.1% (active) | -100% (active) | -95.8% (active) | -87.9% (active) | -97.6% (active) | -77.3% (active) | -47.7% (active) | -16.9% (active) | 0.54% (active)
COc1ccc(SC2c3cc(OC)ccc3Oc3nc(N)c(C#N)c(N)c32)cc1 (stereo not given) | 80.5% | 97.4% | 49.6% | 71.7% | 65.3% | 42.4% | 60.4% | 65.5% | 5.16% (active) | 111% | 94.5% | 76.3% | 73.7% | 39.7% | 110% | 76.3% | 79.1% | 107% | 4.16% (active) | 55.4%
COc1ccc(-c2cc(-c3cc(OC)c(OC)c(OC)c3)[nH]c(=O)c2C#N)cc1 | 81% | 103% | -22.4% (active) | 8.18% (active) | 42.2% | 70.9% | 64.9% | 59.3% | 40.2% | 51.9% | 97.8% | 65.6% | 8.1% (active) | -24.9% (active) | 40.8% | -25.4% (active) | 47% | -2.4% (active) | 76.7% | 80.1%
CN(C)c1nc(NCCNS(=O)(=O)c2ccc(C(=O)/C=C/c3ccc(F)cc3)cc2)nc(N2CCOCC2)n1 | -29.8% (active) | -79.7% (active) | 58.5% | 67.9% | -86.1% (active) | 49.2% | 66.1% | 55.2% | -97.6% (active) | 97.2% | 62.2% | 59% | 64.3% | 60.1% | 72.2% | 78.6% | 57.3% | 86.5% | 22.5% | -6.53% (active)
Cc1ccc(NC(=O)N/N=C/c2c[nH]c3ccccc23)c(C)c1 | 9.06% (active) | -35.4% (active) | 14.5% | 34.7% | 9.2% (active) | 27.8% | 5.42% (active) | 8.67% (active) | -19% (active) | 47.8% | 20.5% | 34.7% | 15.9% | 26.6% | 30.5% | 22.8% | 29.1% | 55.7% | 10% | 6.25% (active)
N#CC1=C(c2ccco2)Nc2c(c(-c3ccccc3)nn2-c2ccccc2)C12C(=O)Nc1ccc(Cl)cc12 (stereo not given) | 30.4% | 41.9% | -56.4% (active) | 3.22% (active) | -21.7% (active) | -41% (active) | 50.4% | 37.4% | 2.55% (active) | 45.6% | 80.2% | 24.2% | -44.4% (active) | 43.1% | -15.4% (active) | 8.94% (active) | 33% | 135% | 25% | 34.8%
CCOC(=O)/C(F)=C/C1CC1C(c1ccccc1)c1ccccc1 (stereo not given) | 67% | 80.6% | 90.4% | 95.9% | 109% | 78.8% | 88.9% | 65.1% | 84.9% | 103% | 86.3% | 86.5% | 98.8% | 70.2% | 101% | 98.9% | 65.6% | 87.9% | 85.4% | 76.8%
CCOC(=O)c1ccc(NC(=S)NC(=O)c2cccc(NC(=O)c3ccc(C)cc3)c2)cc1 | 75.3% | 82.5% | 73% | 49.4% | 2.07% (active) | 77.5% | 85.8% | 74.9% | 51.9% | 85.2% | 88.9% | 74.7% | 31% | 63.9% | 89.2% | 75.5% | 76.8% | 105% | 78.3% | 70.4%
O=C(c1ccc(Cl)cc1)C1[C@H](c2ccccc2Cl)[C@@H](c2ccccc2)NC12C(=O)Nc1ccc(Cl)cc12 (stereo not given in full) | -81% (active) | -81.6% (active) | -16.4% (active) | -28.4% (active) | -73.3% (active) | -24.8% (active) | -98.1% (active) | -59.9% (active) | -100% (active) | -80.1% (active) | -87.1% (active) | -23.5% (active) | -90.4% (active) | -51.2% (active) | -0.422% (active) | -26.1% (active) | -20.2% (active) | -40.7% (active) | -6.99% (active) | -29.4% (active)
COc1ccc(-c2cc(C(=O)N=Nc3c(O)[nH]c4ccc(Cl)cc34)c3ccccc3n2)cc1OC | 101% | 117% | 118% | 97.1% | 100% | 103% | 111% | 89.8% | 90.9% | 110% | 102% | 90.1% | 96.4% | 81.8% | 116% | 105% | 95.2% | 167% | 112% | 118%
O=[N+]([O-])c1cccc(-c2nnc3c(/C=C/c4ccc(F)cc4)nc4ccccc4n23)c1 | 85.8% | 98.5% | 54.1% | 92.5% | 95.9% | 103% | 90.9% | 85.1% | 98.5% | 107% | 97.7% | 96.2% | 88% | 78.3% | 121% | 93.8% | 88.8% | 102% | 102% | 90.7%
Fc1ccccc1CNc1nc(SCCN2CCOCC2)nc2c1cnn2CC(Cl)c1ccc(Br)cc1 (stereo not given) | -53.3% (active) | -33.6% (active) | 50.1% | 52.6% | 37.8% | 30.3% | -76% (active) | -4.51% (active) | 1.88% (active) | 22% | 31.1% | 49% | 53.2% | -6.44% (active) | 58.9% | 25.1% | 27% | 53.8% | 22.4% | -25.2% (active)
